Compound activity (PubChem BioAssay)
CYP2C9 act: CYP2C9 (human) activation | recombinant CYP2C9, luciferin-H conversion, luminescence; stronger effect = higher value; factor 1 = untreated enzyme, 0 = blocked | AID 1024 | activation factor at 5 µM | hit rate 1.4% among 96,000;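 active means activation factor of 2 or more for CYP2C9 at a 5 µM dose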
Pyk2 oligo antag: blocks oligomerization of human Pyk2 in cells; AID 1347419; z-score (the deposit names both 25 µM and 10 µM); hit rate 0.83% among 99,000; Q293 cells, Pyk2 FERM NanoBiT luminescence; stronger effect = lower value; Q14289;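 active means Z-score of -3 or lower, scaled per plate to the spread of control and sample wells; inactive means z-score above -3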;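 further: negative z-score means lost luminescence so less FERM oligomerization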
Target sequence (Q14289 whole entry, looked up): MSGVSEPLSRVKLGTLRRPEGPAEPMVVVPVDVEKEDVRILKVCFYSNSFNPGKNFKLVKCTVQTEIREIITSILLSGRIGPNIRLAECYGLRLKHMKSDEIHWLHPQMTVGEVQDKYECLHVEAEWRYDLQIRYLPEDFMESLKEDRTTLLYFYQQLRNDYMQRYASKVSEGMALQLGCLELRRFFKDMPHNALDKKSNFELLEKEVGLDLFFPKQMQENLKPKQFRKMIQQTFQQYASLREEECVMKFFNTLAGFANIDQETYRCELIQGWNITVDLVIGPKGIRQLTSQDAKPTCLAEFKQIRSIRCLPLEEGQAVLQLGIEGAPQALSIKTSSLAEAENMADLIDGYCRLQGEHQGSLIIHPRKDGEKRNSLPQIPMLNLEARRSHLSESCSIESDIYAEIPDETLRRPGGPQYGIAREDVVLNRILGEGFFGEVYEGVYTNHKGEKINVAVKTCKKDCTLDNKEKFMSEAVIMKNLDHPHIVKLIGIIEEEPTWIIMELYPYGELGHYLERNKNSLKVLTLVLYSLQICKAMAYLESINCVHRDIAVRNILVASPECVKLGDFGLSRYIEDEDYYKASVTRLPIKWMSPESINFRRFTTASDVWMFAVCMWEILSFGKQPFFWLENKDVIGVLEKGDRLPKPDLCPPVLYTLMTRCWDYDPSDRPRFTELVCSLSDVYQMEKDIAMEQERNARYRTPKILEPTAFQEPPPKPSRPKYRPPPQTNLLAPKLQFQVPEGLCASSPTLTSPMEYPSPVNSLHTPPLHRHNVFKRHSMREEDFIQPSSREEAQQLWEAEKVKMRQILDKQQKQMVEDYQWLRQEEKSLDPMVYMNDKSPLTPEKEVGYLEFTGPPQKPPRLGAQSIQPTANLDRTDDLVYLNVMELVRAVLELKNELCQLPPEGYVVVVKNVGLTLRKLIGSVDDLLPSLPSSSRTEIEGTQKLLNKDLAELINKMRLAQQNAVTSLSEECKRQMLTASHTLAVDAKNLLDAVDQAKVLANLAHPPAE
CYP2C19 inhib: human CYP2C19 inhibition. CYP2C19 Supersomes, luciferin-H EGE luminescence, 30 min. P33261. hit rate 21% among 96,000. inhibition, % at 5 µM. AID 778;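 active means CYP2C19 inhibition above a set limit at 5 µM in the primary screen, cut at about 50% in these data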
CYP2C19 act: activators of human cytochrome P450 2C19; 96,000 tested, under 10 active; recombinant CYP2C19, luciferin-H EGE luminescence; stronger effect = higher value; 0 = fully inhibited enzyme, 1 = untreated enzyme; activation factor at 5 µM; P33261;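 active means activation factor of at least 2 at 5 µM in the primary screen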
CYP2C9 inh: blocks human cytochrome P450 2C9; hit rate 20% among 96,000; inhibition, % at 5 µM; CYP2C9 Supersomes, luciferin-H conversion, luminescence;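 active means blocking of liver enzyme CYP2C9 beyond about 50% at 5 µM, limit read from the data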
Of the large screens only hits and unclear results are named; the others gave an inactive call. A selection: hits, their analogues and other compounds. The true share with any hit is near 28%.

Cc1cccc(NC(=O)CCc2ccc(C)o2)c1	CYP2C19 inhib 90
COc1ccc(-c2nc(C#N)c(NCc3ccc(F)cc3)o2)cc1OC	none
COC(=O)c1c(C)[nH]c(C(=O)CN2CCOCC2)c1C	CYP2C19 inhib 62
Cc1cc(C)n2nc(SCC(=O)N(C)Cc3ccccc3)nc2n1	none
COC(=O)C1=C(CN2CCCc3ccccc32)NC(=O)NC1c1ccc(F)cc1 (stereo not drawn)	CYP2C19 inhib 72.3
CC1(c2ccccc2)CC(c2ccccc2)=Nc2nonc2N1 (stereo not drawn)	CYP2C19 inhib 94.1, CYP2C9 inh 51.6
COc1ccc(Cl)cc1NC(=O)CN(C1CCCCC1)S(C)(=O)=O	CYP2C19 inhib 99, CYP2C9 inh 90
CC(Oc1ccc(NC(=O)c2ccco2)cc1)C(=O)N1c2ccccc2CC1C (stereo not drawn)	CYP2C9 inh 50.6
COc1ccc(Cl)cc1S(=O)(=O)Oc1ccc(NC(C)=O)cc1	none (no result: CYP2C9 act, CYP2C19 inhib, CYP2C19 act, CYP2C9 inh)
CCN(CC)S(=O)(=O)c1ccc(C(=O)NCCc2cc3c(OC)ccc(OC)c3[nH]c2=O)cc1	CYP2C9 inh 84.6
Cc1ccc(NC(=O)CCN2C(=O)CSC2=O)c(C)c1	none (no result: CYP2C9 act, CYP2C19 inhib, CYP2C19 act, CYP2C9 inh)
CC1(C)CC2CC(C)(CN2S(=O)(=O)c2ccc(C(=O)Nc3ccc(Cl)c(S(=O)(=O)N4CCOCC4)c3)cc2)C1 (stereo not drawn)	CYP2C9 inh 62.1
CCOC(=O)N1CCN(C(=O)c2ccccc2-c2ccccc2)CC1	none (no result: CYP2C9 act, CYP2C19 inhib, CYP2C19 act, CYP2C9 inh)
COc1ccc(N(CC(=O)NCCSc2ccccn2)S(C)(=O)=O)cc1Cl	CYP2C19 inhib 54.8, CYP2C9 inh 59.5
COCCNC(=O)C1CC(c2cccc([N+](=O)[O-])c2)=NO1 (stereo not drawn)	none (no result: Pyk2 oligo antag)
CCOC(=O)c1sc(NC(=O)CSc2nc(-c3ccco3)cc(C(F)(F)F)n2)c(C(=O)OC)c1C	CYP2C9 inh 72
Cc1ccc(S(=O)(=O)Nc2ccc3c(c2)nc2n3CCN(Cc3ccccc3)C2)cc1	CYP2C19 inhib 83, CYP2C9 inh 96
COc1cccc(N2CCN(CC(=O)c3c[nH]c4ccc(OC)cc34)CC2C)c1 (stereo not drawn)	CYP2C9 inh 50.1
O=c1cc(Cl)c(-c2ccccc2)n[nH]1	none
Cc1ccc(NC2=NCC(=O)N2C2CCCC2)c(C)c1	none (no result: CYP2C9 act, CYP2C19 inhib, CYP2C19 act, CYP2C9 inh)
CCOc1ccc2nc(SCC(=O)N(C)C)[nH]c2c1	none
CN(C)/C=C(\C#N)C(=O)c1cccc(Oc2ccc(Br)cc2)c1	CYP2C19 inhib 92
CCOC(=O)Cc1cc(=O)[nH]c(/N=C(\N)Nc2ccc(C)cc2C)n1	none
O=C(c1ccc(Cl)cc1Cl)C1(n2cncn2)Oc2ccccc2C1O (stereo not drawn)	CYP2C19 inhib 99.0, CYP2C9 inh 93.0
Cc1nn(C)c(C)c1NC(=O)c1ccc(S(=O)(=O)N(C)C)cc1	none
c1ccc(CNC2=NCCC2)nc1	none
Cc1cc(C(=O)Cn2cncn2)c(C)n1CCc1ccc(F)cc1	CYP2C19 inhib 99, CYP2C9 inh 67
CN(C)S(=O)(=O)Nc1ccc2c(c1)Cc1ccccc1-2	CYP2C9 inh 94
CS(=O)(=O)N(Cc1ccccc1)c1ccccc1C(=O)O	none
CC1(C)NC(=O)N(CCCSc2ccc(Cl)cc2)C1=O	CYP2C19 inhib 93.0, CYP2C9 inh 62.3
Cc1nnc(N2C(=O)c3cccc4cccc(c34)C2=O)s1	none
COc1ccc(-c2nn3c(-c4ccccc4)nnc3s2)cc1	CYP2C19 inhib 73.6, CYP2C9 inh 70.2
Cc1cc(C(=O)CSc2nc3ccc(Cl)cc3[nH]2)c(C)n1C	CYP2C19 inhib 94, CYP2C9 inh 93
COc1ccccc1C(=O)Nc1nc(-c2cccs2)c(NC(C)=O)s1	none
COc1ccc(-c2[nH]ncc2/C=C(\C#N)C(=O)NC2CC2)cc1	CYP2C19 inhib 53.6, CYP2C9 inh 52.0
Cc1c(C)n(C(=O)CSc2nccn2C)c2ccccc12	CYP2C19 inhib 78.6
CCOC(=O)c1c(NC(=O)C2c3ccccc3Oc3ccccc32)sc(C(=O)N(CC)CC)c1C	CYP2C9 inh 98.5
CCC1CCCCN1C(=O)C1CC(c2cc(Cl)c(OC)cc2OC)=NO1 (stereo not drawn)	CYP2C19 inhib 72
O=C(Nc1nc(-c2ccccc2)cs1)C1CCCCN1S(=O)(=O)c1ccccc1 (stereo not drawn)	Pyk2 oligo antag -3.7, CYP2C19 inhib 72, CYP2C9 inh 92
CCOCc1nnc(NC(=O)c2ccco2)s1	none
CCc1c(O)nc(SCC(=O)Nc2ccccc2OC)[nH]c1=O	none
O=C(N1CCOCC1)N1CCN(S(=O)(=O)N2CCCCC2)CC1	none
CC1CN(Cc2nc3c(c(=O)n(C)c(=O)n3C)n2CCc2ccccc2)CC(C)O1 (stereo not drawn)	none (no result: CYP2C9 act, CYP2C19 inhib, CYP2C19 act, CYP2C9 inh)
Cc1nnsc1Sc1cccc(C(F)(F)F)c1	none
O=C(c1ccccc1CCc1ccccc1)N1CCN(c2ccccn2)CC1	CYP2C19 inhib 91, CYP2C9 inh 95
CCNc1nc(NCC)nc(Oc2ccc(N)cc2)n1	none
COc1ccc2nc(NC(=O)C3CCCN(S(=O)(=O)c4c(C)noc4C)C3)sc2c1 (stereo not drawn)	none (no result: Pyk2 oligo antag)
CCOc1ccc(CCn2c(-c3ccco3)nc3ccccc3c2=O)cc1OCC	CYP2C19 inhib 79
Cc1cccc2sc(NC(=O)CN(C)S(=O)(=O)c3ccc(Br)s3)nc12	CYP2C19 inhib 62
CCOc1ccc(N(CC(=O)NCC2CCCO2)S(=O)(=O)c2ccc(Cl)cc2)cc1 (stereo not drawn)	CYP2C19 inhib 87.9
Cc1cccc(-c2noc(CN(C(=O)C34CC5CC(CC(C5)C3)C4)C(C)C)n2)c1	none
C=CCn1c(SCC(=O)N(C)C2CCS(=O)(=O)C2)nnc1-c1ccncc1 (stereo not drawn)	none
Cc1ccc(/C=C/c2ccc(=O)n(Cc3ccccc3Cl)n2)cc1	none
Cc1ccc(CCC(=O)Nc2ccc(S(N)(=O)=O)cc2)o1	none
COc1ccc(C(=O)c2oc3ccccc3c2N)cc1	CYP2C19 inhib 68.7
CCc1c(C(=O)N/N=C/c2ccc(C)o2)csc1C	none (no result: CYP2C9 act, CYP2C19 inhib, CYP2C19 act, CYP2C9 inh)
CCCCc1c(O)nc(SCC(=O)N2CCOCC2)[nH]c1=O	none
Cc1ccc(-c2noc(CSc3nnnn3C3CCCCC3)n2)cc1	none (no result: Pyk2 oligo antag)
CN(C)S(=O)(=O)N(CC(=O)Nc1ccc(F)c(F)c1)c1ccccc1	CYP2C9 inh 56
COCCCNc1nc(SCc2ccccc2)nc2sc3c(c12)CCC3	CYP2C9 inh 60.9
Cc1nc2cc(-c3ccccc3)nn2c(C)c1CCC(=O)NCc1ccco1	CYP2C19 inhib 56, CYP2C9 inh 52 (no result: Pyk2 oligo antag)
O=C(NCCc1ccccc1)c1ccccc1NS(=O)(=O)N1CCCC1	CYP2C19 inhib 89, CYP2C9 inh 86
O=C(Cn1nnc(-c2ccccc2)n1)c1ccccc1	CYP2C19 inhib 59.2
CCN(CC)CCNC(=O)c1ccccc1N	CYP2C19 inhib 66.6, CYP2C9 inh 56.2
CCOc1ccc2[nH]c(=O)c(CN(Cc3ccco3)Cc3nnnn3Cc3ccccc3)cc2c1	CYP2C9 inh 50
C#CCNc1nc(C)nc2c1nnn2Cc1ccccc1F	CYP2C19 inhib 52
